PubChem BioAssay (NCI)
Compounds without any hit were thinned out: in the full panel of roughly 79,000, 15% have a hit. Unmarked numbers belong to inactive results. Calls of active or inactive are those of the source. No stated cut-off is given here; in the data, active means growth inhibition above about 70%; inactive means the rest.

experiment: NCI Yeast Anticancer Drug Screen. Data for the mlh1 rad18 strain (AID 175); conditions: S. cerevisiae mlh1 rad18 strain growth inhibition; at 50.0 µM; stronger effect = higher value
How it was run: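 Genetically defined yeast (DNA repair-deficient) exposed to compounds; growth inhibition determined relative to vehicle.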

Compound	growth inhibition
O=C(OCC1OC(OC(=O)N(c2ccccc2)c2ccccc2)C(OS(=O)(=O)c2ccc([N+](=O)[O-])cc2)C1OC(=O)c1ccccc1)c1ccccc1 (stereo not given)	24%
CC(C)C(=O)Nc1ccc(Cl)c(Cl)c1	58.1%
Clc1ccc(C(=C(c2ccc(Cl)cc2)c2ccc(Cl)cc2)c2ccc(Cl)cc2)cc1	-1.45%
COC(=O)Nc1cccc(OC(=O)Nc2cccc(Cl)c2)c1	1.4%
COc1cc(C2=N/C(=C\c3cc(Cl)cc(Cl)c3O)C(=O)O2)cc(OC)c1OC	-2.8%
CSc1ccc(NC(=O)Oc2cc(C)c(Cl)cc2C(C)C)cc1	93.5% (active)
c1ccc(C2=NOC(c3ccccc3)N2C23CC4CC(CC(C4)C2)C3)cc1 (stereo not given)	36.1%
O=C1c2ccccc2CN(C(=Nc2ccccc2)Nc2ccccc2)c2ccccc21	14.9%
O=c1c2ccccc2nc(-c2ccccc2)n1/N=C/c1cccnc1	41.2%
Cc1ccc(C(=O)N/N=C/c2c(O)ccc3ccccc23)cc1	27.1%
C[n+]1ccccc1/C=C/c1csc2ccccc12	-3.8%
CNCCCN1CCCCC1	13.6%
CN1CN(c2ccccc2)C2(CCN(c3nc4ccccc4s3)CC2)C1=O	-17.1%
CC1(C)CC[C@]2(C(=O)O)CC[C@]3(C)C(=CC[C@@H]4[C@@]5(C)CC[C@H](OC6OC(CO)C(O)C(O)C6OC6OC(CO)C(O)C(O)C6O)C(C)(C)[C@@H]5CC[C@]43C)[C@@H]2C1 (stereo not given in full)	83.5% (active)
Cc1cc(=O)oc2c(C(=O)/C=C/N(C)C)c(O)ccc12	7.7%
CS1(C)=NC(=O)C2=C(N=1)c1ccccc1S2(=O)=O	-7.85%
O=C(Nc1cc(C(F)(F)F)ccc1Cl)N(Cc1ccccc1)c1ccccc1	-8.7%
CN(C)c1ncnc2c1ncn2C1OC(CO)C(O)C1O (stereo not given)	24.5%
CCCNC(=S)/N=C/c1c(O)c2ccccc2[nH]c1=O	-13.6%
C1=C(c2ccccc2)C(OC2Oc3ccccc3C=C2c2ccccc2)Oc2ccccc21 (stereo not given)	-3.65%

Compound	growth inhibition
O=C1c2ccccc2C(=O)c2c(Nc3ccc4c5c(cccc35)C(=O)c3ccccc3-4)cccc21	13.2%
N#C/C=C\c1ccc(C#N)cc1	19.9%
Cc1cccc2c(C=O)c[nH]c12	14.2%
O=c1[nH]c(=S)[nH]c2[nH]ccc12	-4.4%
C1=C(N2CCOCC2)/C(=C2\SC(=Nc3ccccc3)C(=Nc3ccccc3)N2c2ccccc2)CC1	-28.6%
CCCCCCCCC(C)C	-2.65%
O=S(O)CCCCSSCC(O)CO (stereo not given)	13.7%
CC(=O)Nc1ccc(S(=O)(=O)n2c(=O)oc3cc(Cl)ccc32)cc1	13.5%
Cc1cccc(NCN2C(=O)c3ccccc3C2=O)c1	-1.7%
CSCCCC(N)=O	3.9%
O=C1CC2(CCCCC2)CC(=O)N1	-2.35%
COC(=O)C(Cc1nc2ccccc2[nH]c1=O)C(NO)C(=O)Nc1c(Cl)cc([N+](=O)[O-])cc1Cl (stereo not given)	-1.75%
CC(=O)OCCc1cccc(C)c1	7.3%
CCCCCNC(=O)c1csc(-c2csc(CCNC(C)=O)n2)n1	3.8%
COc1ccc2nc(N/N=C/C(C)=N/Nc3cc(C)c4cc(OC)ccc4n3)cc(C)c2c1	-23.2%
CC1(C)C=C(O)C=C(O)C1	2.5%
O=C(CSSCC(=O)Nc1ccccc1O)Nc1ccccc1O	-4.85%
COc1ccc(C2SCC(=O)N2NC(=O)c2ccc(NC(C)=O)cc2)c(OC)c1 (stereo not given)	-11.7%
CN(C)CC1CCCC(CN(C)C)C1OC(=O)c1ccccc1 (stereo not given)	50.9%
NC(=O)c1ccccc1NC(=O)C(=O)C(C(=O)c1ccc2ccccc2c1)C1OC(=O)c2ccccc21 (stereo not given)	9.15%
